This is one part of a sample in which hits are shown more often than they occur.
CD40 NFkB inh: inhibitors of CD40-induced NF-kB signaling, primary screen, BL2 cells, luciferase reporter, single point | CD40L-induced, 4 h | inhibition, % at 10 µM | 0.94% of 83,000 active | AID 1053188, 2014;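 active means mean inhibition of at least 50% with a set share of replicates also reaching that level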;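 further: 0% = neutral control wells and 100% = IKK inhibitor VII at 50 µM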
* = called active by the depositor; [ ] = remark or other dose.

Screening N#C[C@@H]1N[C@H](CO)[C@@H]1c1ccc(C#Cc2ccccc2F)cc1 returned CD40 NFkB inh -43.1[25 µM].
For O=C(N/N=C/c1ccc2c(c1)OCO2)c1ccc2c(c1)OCO2 the results were CD40 NFkB inh -62.3.
Screening c1csc(-c2nc3ccccc3s2)c1 returned CD40 NFkB inh -96.8.
Screening C[C@H]1CN([C@@H](C)CO)C(=O)c2cc(-c3cccc(C#N)c3)cnc2O[C@@H]1CN(C)C(=O)C1CCCCC1 returned CD40 NFkB inh -21.4[25 µM].
`COc1ccc(NC(=O)N2CCCCN3[C@H](CO)[C@H](c4ccc(C#Cc5ccccn5)cc4)[C@H]3C2)cc1` gave CD40 NFkB inh -14.0[25 µM].
`CN(C)c1ccc(NC(=O)c2ccc3nc[nH]c3c2)cc1` gave CD40 NFkB inh -58.5.
Screening OC[C@@H]1[C@H](c2ccc(Br)cc2)[C@@H]2CN(Cc3cncnc3)CCCCN12 returned CD40 NFkB inh -82.2.
`CCOC(=O)N(C)C[C@H]1OCc2ccccc2-c2ccccc2C(=O)N([C@@H](C)CO)C[C@H]1C` gave CD40 NFkB inh -14.7.
Screening C[C@H]1CN([C@@H](C)CO)C(=O)c2c(c3ccccc3n2C)-c2ccccc2CO[C@H]1CN(C)C(=O)Nc1cccc(C(F)(F)F)c1 returned CD40 NFkB inh 54.5*[25 µM].
Cc1ccc(OCc2cc(C(=O)N3CCc4sccc4C3)no2)cc1C was read as CD40 NFkB inh 37.8*.
Screening C[C@@H]1CN([C@@H](C)CO)C(=O)c2c(c3ccccc3n2C)-c2ccccc2CO[C@@H]1CN(C)C(=O)Nc1cccc(C(F)(F)F)c1 returned CD40 NFkB inh 23.6[25 µM].
Screening CSC1SCC2C(=O)N(C)C(C(C)C)C(=O)OCC(NC(=O)c3cnc4ccccc4n3)C(=O)NC(C)C(=O)N(C)C1C(=O)N(C)C(C(C)C)C(=O)OCC(NC(=O)c1cnc3ccccc3n1)C(=O)NC(C)C(=O)N2C (configuration not stated) returned CD40 NFkB inh 91.6*.
For CN(C)S(=O)(=O)c1ccc(NC(=O)Cn2ccsc2=N)cc1 the results were CD40 NFkB inh 8.7.
N#C[C@@H]1[C@@H](c2ccc(C#Cc3cccc(F)c3)cc2)[C@@H](CO)N1C(=O)C1CCCC1 was read as CD40 NFkB inh -47.4.
C[C@@H]1CN([C@@H](C)CO)C(=O)c2ccccc2-c2ccccc2CO[C@@H]1CN(C)Cc1ccc(C(F)(F)F)cc1 was read as CD40 NFkB inh 3.4.
`COc1ccc(NC(=O)N(C)C[C@H]2OCc3cn(nn3)CCCC(=O)N([C@H](C)CO)C[C@H]2C)c(OC)c1` gave CD40 NFkB inh -2.8[25 µM].
For Cc1noc(C)c1S(=O)(=O)N(C)C[C@@H]1OCc2ccccc2-c2c(n(C)c3ccccc23)C(=O)N([C@@H](C)CO)C[C@H]1C the results were CD40 NFkB inh 46.3[25 µM].
`COc1cccc(S(=O)(=O)N(C)C[C@@H]2OCc3ccccc3-c3c(n(C)c4ccccc34)C(=O)N([C@H](C)CO)C[C@@H]2C)c1` gave CD40 NFkB inh 62.5*[25 µM].
CO[C@@H](CN(C)C(=O)c1ccc2c(c1)OCO2)[C@@H](C)CN([C@H](C)CO)S(=O)(=O)c1ccc(Cl)cc1 was read as CD40 NFkB inh -7.1[25 µM].
C/C=C/c1cccc(-c2nc(C(=O)NC3Cc4ccccc4C3)cc3c2[C@H](CCO)N(C(C)=O)C3)c1 was read as CD40 NFkB inh 13.1[25 µM].
Screening N#C[C@@H]1[C@H](c2ccccc2-c2ccccc2F)[C@H](CO)N1C(=O)Cc1ccccc1 returned CD40 NFkB inh -0.1[25 µM].
`CN(C)CC(=O)N[C@@H]1CC[C@@H](CCn2cc(C3CCCC3)nn2)O[C@@H]1CO` gave CD40 NFkB inh 0.8.
`COc1ccc(-c2cc(-c3ccccc3)c(C#N)c(S(C)=O)n2)cc1` (configuration not stated) gave CD40 NFkB inh 75.9*.
Screening CNC[C@@H]1Oc2c(NS(C)(=O)=O)cccc2C(=O)N(C)C[C@H]1C returned CD40 NFkB inh 13.4.
For CC(C)CN(C[C@H]1N[C@@H](CO)[C@@H]1c1ccc(-c2cncnc2)cc1)C(=O)C1CC1 the results were CD40 NFkB inh 3.2[25 µM].
`COc1ccc(C(=O)Nc2ccc(C(=O)OCC(=O)c3ccccc3)cc2)cc1` gave CD40 NFkB inh 3.1.
For N#C[C@H]1[C@H](c2ccccc2C2=CCCCC2)[C@@H](CO)N1S(=O)(=O)c1ccccc1 the results were CD40 NFkB inh 60.3*[25 µM].
COc1ccccc1NC(=O)c1ccccc1NC(=O)c1ccccn1 was read as CD40 NFkB inh 0.9.
`Cc1nn(Cc2ccccc2)c(C)c1C(=O)OCC(=O)c1cc(C)n(CC(F)(F)F)c1C` gave CD40 NFkB inh 11.1.
`c1ccc2sc(N3CCOCC3)nc2c1` gave CD40 NFkB inh -29.4.
COc1ccc(/C=C2/CCC(CN3CCOCC3)C2=O)cc1 (configuration not stated) was read as CD40 NFkB inh 73.7*.
`O=C(COc1ccccc1)c1ccccc1` gave CD40 NFkB inh -8.7.
CCOC(=O)c1cc2c(ccn2C)n1Cc1ccc(C#N)cc1 was read as CD40 NFkB inh 54.9*.
O=C(Nc1ccccc1N1CCOCC1)c1cnccn1 was read as CD40 NFkB inh 13.5.
`O=C(Nc1ccccn1)c1ccc(S(=O)(=O)N2CCCC2)cc1` gave CD40 NFkB inh -57.1.
C[C@@H]1CN([C@H](C)CO)C(=O)c2c(c3ccccc3n2C)-c2ccccc2CO[C@H]1CN(C)C(=O)Nc1cccc(F)c1 was read as CD40 NFkB inh 5.2.
For CCCCCN1C=CC(=C2C(=O)c3ccccc3C2=O)C=C1 the results were CD40 NFkB inh 81.5*.
CN1C(=O)c2ccccc2C(O)c2ccccc21 (configuration not stated) was read as CD40 NFkB inh 14.5.
C[C@H](CO)N1C[C@H](C)[C@@H](CN(C)Cc2ccccc2)OCc2ccccc2-c2ccccc2C1=O was read as CD40 NFkB inh 7.1.
CNC(=O)OCc1nc(SSC(C)(C)C)n(C)c1COC(=O)NC was read as CD40 NFkB inh 96.1*.
For C[C@H]1CN(C)C(=O)c2cc(N(C)C)ccc2O[C@H]1CN(C)S(C)(=O)=O the results were CD40 NFkB inh -5.7.
Screening CN(C)C(=O)c1cccc(-c2ccc(C3[C@@H]4CN(S(=O)(=O)c5ccccc5)C[C@H]3N4)cc2)c1 (some centres not stated) returned CD40 NFkB inh -41.8.
`O=[N+]([O-])c1cccc(/C=C/c2ccccn2)c1` gave CD40 NFkB inh -58.0.
COc1ccc2[nH]c3c(NCCCN4CCCC4=O)ncnc3c2c1 was read as CD40 NFkB inh -32.0.
`Cc1cc(C(=O)COC(=O)Cc2ccc(Cl)cc2)c(C)n1C` gave CD40 NFkB inh -8.8.
For C[C@@H]1CN([C@@H](C)CO)C(=O)c2c(c3ccccc3n2C)-c2ccccc2CO[C@H]1CN(C)S(=O)(=O)c1ccccc1 the results were CD40 NFkB inh 18.3.
Screening CC1CNCCN1S(=O)(=O)c1cccc2cnccc12 (configuration not stated) returned CD40 NFkB inh 31.7*.
CC(C)[C@@H]1COCc2cn(nn2)CC[C@H](Cc2ccccc2)C(=O)N1 was read as CD40 NFkB inh 5.7.
`Cc1ccc(C)c(N(CC(=O)N(C)C)S(C)(=O)=O)c1` gave CD40 NFkB inh 3.8.
`CC1(C)[C@H]2CC[C@]1(C)[C@@H](OC(=O)C[N+]1(C)CCOCC1)C2` gave CD40 NFkB inh -0.3.
Screening CC(=O)Nc1ccc2c(c1)CC(=O)N(C)C[C@@H](C)[C@@H](CN(C)C(C)=O)O2 returned CD40 NFkB inh -2.6.
For O=C1N[C@@H](c2ccccc2)COCc2cnnn2CC[C@@H]1Cc1ccc(C(F)(F)F)cc1 the results were CD40 NFkB inh 1.1[25 µM].
`COC(=O)c1nn(-c2ccc(-c3ccccc3)cc2)cc1O` gave CD40 NFkB inh 70.5*.

High-throughput results deposited in PubChem by Broad Institute.
